# Assay results taken from the supplement of paper PMC3545927.
# The other results are listed elsewhere or left out. The true hit rate is not given.
# Target: furin, P09958
# Experiment: furin cleavage Z-score vs untreated control; higher = more cleavage, active = 3.5 or more, inactive = 1 or less, 8 variable residues between constant flanks
# How it was run: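 Peptides 8 residues long, fused to a cDNA oligonucleotide, were fixed to magnetic beads by the N-terminus and exposed to purified furin. The 0.01 ml reactions contained 50 mM HEPES pH 7.5 with CaCl2 and NaCl at 1:10 enzyme:substrate and ran 7.5, 15 or 30 min. For the cleavage Z-score, log counts of sequenced released DNA were compared with furin-free reactions, lowess-adjusted and scaled by median absolute deviation.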
# furin, P09958, sequence (P09958 whole entry): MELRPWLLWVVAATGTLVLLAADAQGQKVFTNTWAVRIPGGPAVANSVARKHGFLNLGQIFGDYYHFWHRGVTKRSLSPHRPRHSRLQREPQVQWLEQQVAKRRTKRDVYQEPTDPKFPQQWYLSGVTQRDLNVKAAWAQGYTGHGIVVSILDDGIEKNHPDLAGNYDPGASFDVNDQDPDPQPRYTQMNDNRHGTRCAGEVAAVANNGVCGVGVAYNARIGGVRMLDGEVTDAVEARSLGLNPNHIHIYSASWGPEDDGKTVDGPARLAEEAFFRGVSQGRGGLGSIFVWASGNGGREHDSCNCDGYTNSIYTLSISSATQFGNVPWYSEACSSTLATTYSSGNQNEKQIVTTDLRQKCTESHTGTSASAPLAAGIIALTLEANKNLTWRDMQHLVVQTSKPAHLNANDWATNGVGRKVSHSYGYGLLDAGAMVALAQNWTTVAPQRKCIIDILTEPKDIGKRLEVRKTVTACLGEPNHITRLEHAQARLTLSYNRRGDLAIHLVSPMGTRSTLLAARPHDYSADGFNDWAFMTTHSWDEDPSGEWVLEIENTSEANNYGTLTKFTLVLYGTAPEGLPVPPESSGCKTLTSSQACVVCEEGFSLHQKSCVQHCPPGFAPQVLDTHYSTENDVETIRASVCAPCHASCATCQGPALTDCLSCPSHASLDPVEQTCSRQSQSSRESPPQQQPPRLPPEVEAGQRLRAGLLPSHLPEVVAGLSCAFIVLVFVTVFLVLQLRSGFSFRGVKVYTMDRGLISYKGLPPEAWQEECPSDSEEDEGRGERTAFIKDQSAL
Sequence,furin cleavage Z-score (7.5 min),furin cleavage Z-score (15 min),furin cleavage Z-score (30 min)
CATPCTCGSSAGNASASA [HC721],-1.49 (inactive),-2.13 (inactive),-1.32 (inactive)
CAEECSQHLPAGNASASA [HC1015],0.447 (inactive),0.0813 (inactive),-0.935 (inactive)
CATTTCSGSWAGNASASA [HC1878],-0.962 (inactive),0.367 (inactive),-0.313 (inactive)
CALRAYMNTPAGNASASA [HC930],0.0194 (inactive),-1.18 (inactive),0.0807 (inactive)
CAPRAAERRSAGNASASA [FS-74],-1.2 (inactive),-1.99 (inactive),-1.56 (inactive)
CALRARKNRSAGNASASA [FS-942],8.1 (active),8.12 (active),6.93 (active)
CATTTRKNRSAGNASASA [FS-1498],8.64 (active),11 (active),7.73 (active)
CAPRARKNRSAGNASASA [FS-949],12.3 (active),12.6 (active),8.81 (active)
CAPRARSRRSAGNASASA [FS-1053],9.77 (active),10.8 (active),8.95 (active)
CAEEIRVNRSAGNASASA [FS-229],2.33,0.724 (inactive),1.69
CAEVVTSTHVAGNASASA [HC2235],-0.582 (inactive),0.167 (inactive),-1.55 (inactive)
CAVCGDDLVVAGNASASA [HC1528],-2.27 (inactive),-1.44 (inactive),-0.381 (inactive)
CADLVVICESAGNASASA [HC1530],0.357 (inactive),-1.48 (inactive),1.02
CAPPGSVTVPAGNASASA [HC836],0.584 (inactive),0.308 (inactive),-0.638 (inactive)
CAKVVTSTWVAGNASASA [HC2154],-1.02 (inactive),1.09,-1.67 (inactive)
CATTPCIGSWAGNASASA [HC65],0.499 (inactive),3.77 (active),2
CATTPCMGSWAGNASASA [HC68],1.12,0.786 (inactive),-0.593 (inactive)
CATTPCWGSWAGNASASA [HC67],0.261 (inactive),1.14,1.23
CAEKRRSADIAGNASASA [FS-2630],-0.771 (inactive),-1.51 (inactive),-0.666 (inactive)
CASDSRHSRQAGNASASA [FS-1612],0.00727 (inactive),0.0993 (inactive),0.17 (inactive)
CAAGVAGALVAGNASASA [HC1089],-0.652 (inactive),-0.752 (inactive),0.946 (inactive)
CAGPGEGAVQAGNASASA [HC1114],-0.225 (inactive),-1.41 (inactive),-1.21 (inactive)
CAGKSRNKRQAGNASASA [FS-243],10.4 (active),10.6 (active),10.1 (active)
CAALDRTKRQAGNASASA [FS-579],11.8 (active),12.8 (active),11 (active)
CAEKTRHARQAGNASASA [FS-1520],8.09 (active),8.28 (active),7.03 (active)
CAAMGRGKRQAGNASASA [FS-1184],9.02 (active),8.89 (active),8.8 (active)
CAHIDAHFLSAGNASASA [HC944],-0.528 (inactive),-1.68 (inactive),-0.674 (inactive)
CAGCSFSIFLAGNASASA [HC246],-1.55 (inactive),-1.86 (inactive),0.305 (inactive)
